These results are taken from PubChem BioAssay (NCATS).

Molecules are shown by their SMILES. Several values for one entry are separate records, joined by “and”; a condition that tells them apart may be missing. Identical values can stand only once. Results filed as inconclusive are left out. Values without a mark were called inactive. Activity calls are given as the source filed them. The call rests on the fitted dose curve; in most records, active means well fitted curve in the direction sought with a large enough effect in the signal ratio, with a control signal flat; inconclusive means small, poorly fitted or top-dose-only effect, or a change in a side signal; inactive means no such curve, though single readings can be large or run the other way; the % refers to the signal ratio.

For the assay, the target named is Glucocorticoid receptor (Homo sapiens) (UniProt P04150). Briefly: qHTS assay for small molecule agonists of glucocorticoid receptor signaling (AID 588532). The settings on record: HeLa MMTV-bla, beta-lactamase ratio, agonist, 18 h; activation: stronger effect = higher value, percent of dexamethasone control, DMSO zero. The source says: NIH Chemical Genomics Center [NCGC] U.S. Environmental Protection Agency [EPA] National Institutes of Environmental Health Sciences [NIEHS] National Toxicology Program [NTP] NCGC Assay Overview The Glucocorticoid receptor (GR), a nuclear receptor subfamily member and its natural ligands includes […] etc. The GR is a validated drug target for inflammation. GR ligands such as dexamethasone are clinically available as anti-inflammatory drugs. Glucocorticoids implicate role in carbohydrate, protein and lipid metabolisms and programmed cell death. They are also a component of many chemotherapy regimens for the treatment of leukemias, lymphomas, and myelomas because of their role in the induction of apoptosis.
Chain of Glucocorticoid receptor (Homo sapiens) (P04150 whole entry, looked up): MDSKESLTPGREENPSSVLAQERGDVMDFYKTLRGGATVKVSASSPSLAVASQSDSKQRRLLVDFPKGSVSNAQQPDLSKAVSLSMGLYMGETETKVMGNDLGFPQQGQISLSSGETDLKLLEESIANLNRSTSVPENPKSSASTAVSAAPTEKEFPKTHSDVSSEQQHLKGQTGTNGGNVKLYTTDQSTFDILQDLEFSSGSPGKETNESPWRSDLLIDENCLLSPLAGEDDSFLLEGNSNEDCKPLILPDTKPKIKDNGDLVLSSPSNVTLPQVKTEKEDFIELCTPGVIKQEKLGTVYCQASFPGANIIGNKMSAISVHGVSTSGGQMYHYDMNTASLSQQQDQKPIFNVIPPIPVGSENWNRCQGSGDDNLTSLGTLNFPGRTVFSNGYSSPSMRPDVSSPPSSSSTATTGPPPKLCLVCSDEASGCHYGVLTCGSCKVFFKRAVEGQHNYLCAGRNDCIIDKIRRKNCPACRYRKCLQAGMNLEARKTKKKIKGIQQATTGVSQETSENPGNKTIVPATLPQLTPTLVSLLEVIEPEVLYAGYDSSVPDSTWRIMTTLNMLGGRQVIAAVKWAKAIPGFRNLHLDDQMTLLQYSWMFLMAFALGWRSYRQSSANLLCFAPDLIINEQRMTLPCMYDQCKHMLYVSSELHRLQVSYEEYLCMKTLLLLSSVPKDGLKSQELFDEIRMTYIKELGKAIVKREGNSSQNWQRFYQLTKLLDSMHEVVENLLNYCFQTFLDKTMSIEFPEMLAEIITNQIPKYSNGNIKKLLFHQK
NCGC Assay Protocol Summary Using a beta-lactamase reporter-gene under control of glucocorticoid response element (GRE), a cell-based assay [CellSensor MMTV-bla HeLa cell line assay developed by Invitrogen] was used to measure GR ligands signaling. CellSensor MMTV-bla HeLa cells were used with assay medium containing 1% charcoal/dextran treated FBS, 0.1 mM NEAA, 1 mM sodium pyruvate and 25mM HEPES. The assay was performed in clear bottom black Greiner 1536-well plates. Dexamethasone and Mifepristine were used in the screen as agonist and antagonist positive controls respectively. Library compounds were measured for their ability to stimulate the reporter gene activity. Compounds were screened in a titration series in 1536-well format. The fluorescence intensity (405 nm excitation, 460/530 nm emission) was measured using an EnVision plate reader. Data was normalized relative to Dexamethasone control (0.1 uM, 100%), and DMSO only wells (basal, 0%). Concentration-response titration points for each compound were fitted to the Hill equation yielding concentrations of half-maximal stimulation (EC50) and maximal response (efficacy) values. qHTS protocol for GR beta-lactamase assay in agonist mode [Step] [Parameter] [Value] [Description] 1. Reagent; 6 uL; 1500 cells/well 2. Incubation; 37 C for 3-5 hrs 3. Compounds; 23 nL; 0.59 nM to 92 uM 4. Controls (Dexamethasone); 23 nL, - One column with dose response, start 4.6uM, 1:3 dilutions in duplicates - Final concentrations of 0.1 uM and 2 nM in two columns 5. Incubation; 37 C for 18 hrs 6. Detection reagent; 1 uL of CCF4-dye 7. Incubation; RT for 2 hrs 8. Detection; Fluorescence; Envision plate reader
Consider `CCC[CH2][Sn](=[O])[CH2]CCC`, for which the activation is -3.35%.

Consider `O=P(Oc1ccccc1)(Oc1ccccc1)Oc1ccccc1`, for which the activation is 6.86%.

In the case of `CCC[CH2][Sn]([Cl])([Cl])[CH2]CCC`, the activation was -12%.

For the molecule `CCCCN(CC)c1c([N+](=O)[O-])cc(C(F)(F)F)cc1[N+](=O)[O-]`, the activation is -5.8%.

Consider `CCCOc1nn(C(=O)NS(=O)(=O)c2ccccc2C(=O)OC)c(=O)n1C`, for which the activation was -2.11%.

With `S=C(S)NCCNC(=S)S`, the activation is -2.17%.

For `CC1=C(C(=O)Nc2ccccc2)S(=O)(=O)CCO1`, the activation is -17.4%.

`O=S(=O)(O)C(F)(F)C(F)(F)C(F)(F)C(F)(F)C(F)(F)C(F)(F)F`: the activation was 2.96% and -3.35%.

In the case of `COc1cc(OC)nc(NC(=O)NS(=O)(=O)c2ncccc2C(F)(F)F)n1`, the activation is -18.1%.

In the case of `CCC(C)(C)c1cc(-n2nc3ccccc3n2)c(O)c(C(C)(C)CC)c1`, the activation is 2.15%.

Take `C#CC(C)(C)NC(=O)c1cc(Cl)cc(Cl)c1`: the activation is -9.44%.

Consider `CCNP(=S)(OC)O/C(C)=C/C(=O)OC(C)C` (stereo not given), for which the activation is -6.1%.

As for `CC1(C)[C@@H](C=C(Cl)Cl)[C@@H]1C(=O)OCc1cccc(Oc2ccccc2)c1`, the activation is 0.397%.

Consider `CC(C)CCCCCCOC(=O)c1ccccc1C(=O)OCCCCCCC(C)C`, for which the activation is 9.1%.

For the molecule `Clc1ccc(-c2cc(Cl)c(Cl)cc2Cl)cc1Cl`, the activation was -2.9%.

For the molecule `CC(C)(C)c1ccc(CSc2cnn(C(C)(C)C)c(=O)c2Cl)cc1`, the activation is -0.474%.

Turning to `Clc1ccc([C@]2(Cn3cncn3)C[C@H](Br)CO2)c(Cl)c1`, the activation is -7.37% and -0.86%.

In the case of `CCOP(=S)(OCC)SCn1c(=O)oc2cc(Cl)ccc21`, the activation was 0.851%.

In the case of `CC(C)[C@@H](Nc1ccc(C(F)(F)F)cc1Cl)C(=O)OC(C#N)c1cccc(Oc2ccccc2)c1` (stereo not given in full), the activation was -3.97%.

As for `CNC(=O)O/N=C(\C)SC`, the activation is -2.31%.

As to `CCCN(CC)CC1COC2(CCC(C(C)(C)C)CC2)O1` (stereo not given), the activation was 11.4%.

For the molecule `COc1ccc(-c2ccccc2)cc1NNC(=O)OC(C)C`, the activation is -5.42%.

In the case of `Cc1c(F)c(F)c(COC(=O)C2C(/C=C(\Cl)C(F)(F)F)C2(C)C)c(F)c1F` (stereo not given), the activation is 9.43%.

Turning to `CCCCCCCCCCCC#N`, the activation is -5.17%.

Regarding `Oc1ccc(C2(c3ccc(O)cc3)c3ccccc3-c3ccccc32)cc1`, the activation was -14.6%.

In the case of `CC(C)CC(C)Nc1ccc(Nc2ccccc2)cc1` (stereo not given), the activation was 4.35%.

Take `CCC[CH2][Sn]([CH2]CCC)[CH2]CCC`: the activation is -13.3%.

Turning to `CC(Oc1cccc(Cl)c1)C(=O)O` (stereo not given), the activation was -9.84%.

As for `CCCCOCN(C(=O)CCl)c1c(CC)cccc1CC`, the activation was -1.18%.

Consider `CC(Oc1cc(Cl)c(Cl)cc1Cl)C(=O)O` (stereo not given), for which the activation is -0.156%.

For `CCC[CH2][Sn]([CH2]CCC)([O]C(C)=O)[O]C(C)=O`, the activation was -12.8%.

Consider `c1ccc2cc3c(cc2c1)-c1cccc2cccc-3c12`, for which the Potency is 15.8 µM (active).

Turning to `Nc1ccc([N+](=O)[O-])cc1Cl`, the activation was -4.74%.

Turning to `CCNc1nc(Cl)nc(NC(C)(C)C#N)n1`, the activation is -6.13%.

On to `COc1cc(OC)nc(NC(=O)NS(=O)(=O)c2ncccc2OCC(F)(F)F)n1`, for which the activation is 3.36%.

With `CC1(C)[C@H](C(=O)O[C@H](C#N)c2cccc(Oc3ccccc3)c2)[C@@H]1/C=C(\Cl)C(F)(F)F`, the activation was 16%.

On to `CNC(=O)Oc1cccc2c1OC(C)(C)C2O` (stereo not given), for which the activation is 12.4%.

As for `O=C1C2(Cl)C3(Cl)C4(Cl)C(Cl)(Cl)C5(Cl)C3(Cl)C1(Cl)C5(Cl)C24Cl` (stereo not given), the activation was -3.98% and -15.4%.

Turning to `O=[N+]([O-])C(Br)Br`, the activation is -5.74%.

For `O=CNC(N1CCN(C(NC=O)C(Cl)(Cl)Cl)CC1)C(Cl)(Cl)Cl` (stereo not given), the activation is -2.65%.
